# Out of some 320,000 compounds screened, about 2,100 (0.66%) were called active. Another 53% or so got no clear call; they are omitted. Calls come from the whole dose curve; as a rule, active = well fitted inhibition curve with a large enough effect in the signal ratio, with a control signal flat (not every such curve was filed as active); inconclusive = small, poorly fitted or top-dose-only effect, or effect the other way, or a change in a side signal; inactive = flat fitted curve, though single readings scatter; the % refers to the signal ratio. The entries come from a sample that favours actives as a whole.
# Assay: qHTS Assay for Lipid Storage Modulators in Drosophila S3 Cells;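 for cell number change: cells counted by Cell Tracker Red CMTPX staining in the red channel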; for lipid storage change, negative = inhibition: % is set by controls: 0 for no effect and ±100 for the full control effect
# Details: BODIPY lipid droplet fluorescence, 18-24 h, cells fed with added oleic acid; cell number change: measured here: cell count max response; series mostly up to 46.1 µM; lipid storage change, negative = inhibition: at the top concentration
# Outline: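 Laser-scanning cytometry quantifies lipid droplet accumulation (500–530 nm total intensity; droplet/cell object ratio) in oleic acid-fed (400 uM added) Drosophila S3 cells treated with a concentration series. 20 uM Triacsin C defined 100% inhibition.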
# Potency is the fitted concentration of half-maximal effect.
SMILES,"lipid storage change, negative = inhibition",cell number change,Potency,outcome
COc1ccc(-c2cc(CNC(=O)CCl)on2)cc1,3.41% (inactive),8.76%,,
Cc1ccc(SCc2cc(=O)n3ccsc3n2)c(C)c1,5.57% (inactive),-12.5%,,
CCCNC(=O)C(Cc1ccccc1)NS(=O)(=O)c1ccc2c(c1)CCC(=O)N2 (stereo not drawn),8.28% (inactive),,,
COc1cccc(-c2cc(C(=O)Nc3ccc(OC)c(OC)c3)no2)c1,5.84% (inactive),-25.5%,,
CN(C)S(=O)(=O)Nc1ccccc1F,,-0.564%,,inactive
O=C(O)CCN1C(=O)S/C(=C\c2cccnc2)C1=O,-6.97% (inactive),3.35%,,
CCO[C@H]1OC(C(=O)N2CCN(Cc3ccccc3)CC2)=C[C@@H](C2CCCCC2)[C@@H]1CCCO,,-29.1%,20.6 µM (active),
CCOc1ccc(OCc2ccc(C(=O)Nc3ccc(Cl)cn3)o2)cc1,12.2% (inactive),16.1%,,
CCOc1ccc(N2C(=O)c3cccnc3C2=O)cc1,12.3% (inactive),-11.4%,,
O=S(=O)(NCC(c1ccco1)N1CCN(c2ccccc2F)CC1)c1ccccc1 (stereo not drawn),15.1% (inactive),26.9%,,
COC(=O)CNC(=O)c1cc(OC)cc(OC)c1,,7%,,inactive
COCCCNC(=O)CCNS(=O)(=O)c1ccc(C)cc1,8.63% (inactive),9.83%,,
C[C@@H]1CC[C@H](O)/C=C/C(=O)O[C@H](C)CC[C@H](O)/C=C/C(=O)O1,,-1.52%,5.8 µM (active),
CCCN(CCC)S(=O)(=O)c1ccc2c(c1)CCCN2C(C)=O,13.4% (inactive),-13.4%,,
O=C(CCNS(=O)(=O)c1ccccc1F)N1CCN(Cc2ccccc2)CC1,,,,inactive
C[C@H]1CC[C@@]2(O[C@@H](CCO)C[C@@H](O)[C@@H]2O)O1,-0.85% (inactive),10.3%,,
COC(=O)CON1C(=O)c2ccccc2C1=O,,-16.7%,25.9 µM (active),
CCn1c2ccccc2c2cc(NC(=O)CN(C)CC(=O)Nc3ccc(N4CCOCC4)cc3)ccc21,-0.511% [at 9.22 µM] (inactive),-4.9%,,
CC(C)CN=C(NS(=O)(=O)c1ccccc1)C(Cl)(Cl)Cl,,,18.4 µM (active),
O=C(COC(=O)c1ccccc1)NC1CCCC1,-8.07% (inactive),-13.7%,,
COc1ccc(C(C(=O)NC2CCCC2)N(Cc2cccnc2)C(=O)Cc2cccs2)cc1OC (stereo not drawn),-9.53% (inactive),6.84%,,
Cc1nc(NC(=O)COC(=O)CCc2nc3ccccc3s2)c(Cl)cc1Cl,-1.19% (inactive),8.53%,,
COc1ccc(Cc2noc(CN3CCN(Cc4csc(C)n4)CC3)n2)cc1OC,19.7% (inactive),3.13%,,
CC(Sc1ccccc1)C(=O)N1CCN(S(=O)(=O)c2ccccc2)CC1 (stereo not drawn),,22.7%,0.0103 µM (active),

SMILES,"lipid storage change, negative = inhibition",cell number change,Potency,outcome
N=c1oc2c3c4c(cc2cc1C(=O)Nc1ccccc1)CCCN4CCC3,,5.35%,5.8 µM (active),
CC1CN(S(=O)(=O)c2cccc(C(=O)Nc3ccccc3N3CCCCC3)c2)CC(C)O1 (stereo not drawn),,-19.1%,23.1 µM (active),
COc1ccc(N2CCN(C(=O)COC(=O)/C=C/c3ccc(OC(F)F)cc3)CC2)cc1,12.6% (inactive),,,
COc1ccc(C(=O)N2CCCC(C(N)=O)C2)cc1S(=O)(=O)N1CCOCC1 (stereo not drawn),-1.8% (inactive),10.1%,,
Cc1cc(C)nc(NS(=O)(=O)c2ccc(NC(=O)CN3C(=O)S/C(=C\c4ccccc4)C3=O)cc2)n1,20.9% (inactive),8.32%,,
CCOC(=O)c1oc2ccccc2c1COC(=O)CNC(=O)c1ccccc1,-1.38% (inactive),-8.09%,,
COCCn1c(=O)[nH]c2cc(C(=O)NC(C)C)ccc2c1=O,9.58% (inactive),2.66%,,
Nc1ccc(S(=O)(=O)c2ccc(N)c(N)c2)cc1,1.95% (inactive),15.7%,,
O=[N+]([O-])c1ccc2c(c1)c1ccccc1n2CCO,-5.42% (inactive),0.129%,,
Cc1ccc(OCC(=O)n2cnnc2N)c(C)c1,16.4% (inactive),-14.9%,,
Cc1c(C)c(C)c(S(=O)(=O)NCCC(=O)N2CCN(Cc3ccc(C#N)cc3)CC2)c(C)c1C,-6.69% (inactive),10.7%,,
C/C(=N/NS(=O)(=O)c1cccc([N+](=O)[O-])c1)c1c[nH]c2ccccc12,1.43% (inactive),,,
COc1ccc(NS(=O)(=O)c2ccc(N3CC(O)=C(c4ccccc4)C3=N)cc2)cc1,12.1% (inactive),18.3%,,
Cc1ccc(S(=O)(=O)NC(CC(=O)n2nc(C)cc2C)c2ccccc2)cc1 (stereo not drawn),,,,inactive
CCC(C)NC(=O)c1c(N)n(/N=C/c2ccccn2)c2nc3ccccc3nc12 (stereo not drawn),16.9% (inactive),8.8%,,
Cn1cc(Cl)c(C(=O)Nc2nc3ccc([N+](=O)[O-])cc3s2)n1,16.6% (inactive),-2.18%,,
C/C(CC(=O)NC12CC3CC(CC(C3)C1)C2)=N\NC(=O)c1cnccn1,-2.28% (inactive),1.39%,,
COc1ccc(Cl)cc1NC(=S)NC(=O)c1ccco1,17.2% (inactive),1.24%,,
O=C(Nc1ccccc1)N1CCN(c2nc3ccccc3s2)CC1,,,,inactive
Nc1nnc(SCC(=O)Nc2ccc(Cl)c(C(=O)O)c2)s1,-24.1% (inactive),-0.289%,,
Cc1nc2ccccn2c1C(=O)NNC(=O)Nc1ccccc1,-3.05% (inactive),,,
COc1ccc(-c2nc(SC(C)C(=O)NC3CC3)n[nH]2)cc1 (stereo not drawn),,-10%,1.84 µM (active),
O=C(CCl)N1c2ccccc2OCC1c1ccccc1 (stereo not drawn),,-20.4%,,inactive
COc1ccc(N(C)S(=O)(=O)c2cccc(C(=O)Nc3nnc(C)s3)c2)cc1,,-20.6%,,inactive

# From PubChem BioAssay AID2685 (National Center for Advancing Translational Sciences (NCATS), 2010)
